Drawing on PubChem BioAssay (NCATS), this text covers activation for 11 compounds.

Several values for one entry are separate records, joined by “and”; a condition that tells them apart may be missing. Identical values can stand only once. Inconclusive results are not listed. A number with no mark means an inactive call. Unless noted, calls come from the whole dose curve.

Sequence of Bile acid receptor (Homo sapiens) (Q96RI1 whole entry, looked up): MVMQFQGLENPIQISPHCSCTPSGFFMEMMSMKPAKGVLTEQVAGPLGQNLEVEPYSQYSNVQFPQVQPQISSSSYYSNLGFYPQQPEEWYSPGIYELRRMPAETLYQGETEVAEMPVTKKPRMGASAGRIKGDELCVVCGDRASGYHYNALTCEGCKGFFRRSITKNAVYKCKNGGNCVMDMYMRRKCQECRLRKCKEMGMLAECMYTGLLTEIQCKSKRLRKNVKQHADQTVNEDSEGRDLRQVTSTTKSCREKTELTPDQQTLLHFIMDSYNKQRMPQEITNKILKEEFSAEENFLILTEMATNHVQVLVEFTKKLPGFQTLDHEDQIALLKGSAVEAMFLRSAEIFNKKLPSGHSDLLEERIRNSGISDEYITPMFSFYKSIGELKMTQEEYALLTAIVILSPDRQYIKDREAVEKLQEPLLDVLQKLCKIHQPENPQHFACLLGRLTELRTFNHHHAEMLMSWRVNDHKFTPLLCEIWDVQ

One assay addresses Bile acid receptor (Homo sapiens) (UniProt Q96RI1). Briefly: qHTS assay for small molecule agonists of farnesoid X receptor signaling (AID 588527).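 Note: series mostly up to about 77 µM; 0% = vehicle basal and 100% = reference agonist.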 As to conditions: HEK293T FXR-UAS-bla, beta-lactamase ratio, 16 h; hits give high values. A digest of the protocol: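 Agonist-mode beta-lactamase reporter in GeneBLAzer FXR-UAS-bla HEK293T cells, titration up to 92 uM, 16 h exposure at 37 C, CCF4 fluorescence. Response scaled to DMSO (0%) and 100 uM chenodeoxycholic acid (100%), then Hill-fitted for EC50 and efficacy.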
Background: Quantitative high-throughput screening tests each substance at several concentrations.
For `CC(C)OC(=O)Nc1cccc(Cl)c1`, the activation is 2.06%. For the compound `CNC(=O)Oc1cccc2c1OC(C)(C)O2`, the activation is -0.605%. Still for that read-out and setting: under `COP(N)(=O)SC` (centres undefined) stands 2.48%; under `O=C(O)COc1cc(Cl)c(Cl)cc1Cl`, -6.14%; under `COc1nc(NC(C)C)nc(NC(C)C)n1`, 0.515%.

For the next assay, the target named is Glucocorticoid receptor (Homo sapiens) (UniProt P04150). Briefly: qHTS assay for small molecule agonists of glucocorticoid receptor signaling (AID 588532; active = well fitted curve in the direction sought with a large enough effect in the signal ratio, with a control signal flat; the % refers to the signal ratio;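 note: 100% = dexamethasone at 0.1 µM and 0% = DMSO only wells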). The note with it: HeLa MMTV-bla, beta-lactamase ratio, agonist, 18 h; hits give high values; percent of dexamethasone control, DMSO zero. In a few lines: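 Quantitative HTS using CellSensor MMTV-bla HeLa cells in charcoal/dextran-treated serum; compounds tested up to 92 uM. After 18 h at 37 C, CCF4 dye reported reporter induction.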
Sequence of Glucocorticoid receptor (Homo sapiens) (P04150 whole entry, looked up): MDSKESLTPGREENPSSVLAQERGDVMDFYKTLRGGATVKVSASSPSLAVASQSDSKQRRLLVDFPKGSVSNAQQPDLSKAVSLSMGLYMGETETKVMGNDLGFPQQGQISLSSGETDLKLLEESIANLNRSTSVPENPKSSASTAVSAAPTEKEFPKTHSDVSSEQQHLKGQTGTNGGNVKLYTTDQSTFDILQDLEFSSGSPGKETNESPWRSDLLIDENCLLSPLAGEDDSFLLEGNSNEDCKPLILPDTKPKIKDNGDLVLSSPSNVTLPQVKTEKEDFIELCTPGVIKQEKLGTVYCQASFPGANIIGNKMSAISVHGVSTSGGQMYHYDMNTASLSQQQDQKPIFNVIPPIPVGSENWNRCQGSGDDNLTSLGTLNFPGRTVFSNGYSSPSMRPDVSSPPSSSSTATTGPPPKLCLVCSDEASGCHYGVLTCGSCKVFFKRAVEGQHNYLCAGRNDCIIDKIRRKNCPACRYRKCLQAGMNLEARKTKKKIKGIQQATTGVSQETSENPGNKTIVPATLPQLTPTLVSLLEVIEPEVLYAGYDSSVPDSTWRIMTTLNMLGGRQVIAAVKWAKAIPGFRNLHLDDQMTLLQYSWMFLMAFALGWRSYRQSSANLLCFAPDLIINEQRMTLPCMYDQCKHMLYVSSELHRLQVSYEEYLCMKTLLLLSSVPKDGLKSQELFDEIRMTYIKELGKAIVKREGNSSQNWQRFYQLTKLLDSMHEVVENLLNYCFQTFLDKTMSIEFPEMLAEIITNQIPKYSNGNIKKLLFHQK
Turning to `CNC(=O)Oc1cccc2c1OC(C)(C)O2`, the activation is -2.85%. In the case of `CCCCSP(=O)(SCCCC)SCCCC`, the activation was -15%. For `CCS(=O)CCSP(=O)(OC)OC` (centres undefined), the activation is 2.31%. Take `COP(N)(=O)SC` (centres undefined): the activation was -1.71% and 14.7%. Still for that read-out and setting: under `CC(C)(C)C(=O)C(Oc1ccc(Cl)cc1)n1cncn1` (centres undefined) stands -3.08% and -1.34%. Take `CC(C)N1C(=O)c2ccccc2NS1(=O)=O`: the activation was 4.24%. Turning to `O=C(O)COc1cc(Cl)c(Cl)cc1Cl`, the activation is -6.14%. Same read-out and setting: under `N#Cc1c(Cl)cccc1Cl` stands 0.597%.

In the case of `CNC(=O)Oc1ccccc1OC(C)C`, the activation is -7.67%.
